A selection: hits, their analogues and other compounds. The true share with any hit is near 2.3%.
ADAM10 inh = inhibitors of human ADAM10; O14672; recombinant ADAM10, EDANS/DABCYL FRET peptide cleavage, 3 h; inhibition, % at 7 µM; hit rate 0.62% among 370,000;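 active = inhibition above a per-campaign cutoff equal to the mean of compounds falling between control-based bounds plus 3 SD, cut at about 20% in these data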;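 also: 0% = DMSO wells while the 100% control is not disclosed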
Target sequence (O14672 214-748 limits assumed): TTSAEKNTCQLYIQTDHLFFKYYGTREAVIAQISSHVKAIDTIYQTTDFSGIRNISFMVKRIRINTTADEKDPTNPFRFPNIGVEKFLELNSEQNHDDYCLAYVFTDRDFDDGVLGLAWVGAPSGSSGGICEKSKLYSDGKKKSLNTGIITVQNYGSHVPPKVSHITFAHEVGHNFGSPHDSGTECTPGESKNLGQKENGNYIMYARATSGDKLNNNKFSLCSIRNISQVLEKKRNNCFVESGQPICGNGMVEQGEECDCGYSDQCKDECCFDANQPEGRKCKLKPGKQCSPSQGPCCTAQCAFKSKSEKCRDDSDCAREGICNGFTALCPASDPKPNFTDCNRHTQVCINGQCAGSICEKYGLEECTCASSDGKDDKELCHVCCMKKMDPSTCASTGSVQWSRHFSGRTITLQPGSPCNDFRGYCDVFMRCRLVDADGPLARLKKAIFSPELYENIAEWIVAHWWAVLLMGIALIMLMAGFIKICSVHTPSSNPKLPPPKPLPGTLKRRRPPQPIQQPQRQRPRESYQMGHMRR
V-ATPase pHluor = yeast V-ATPase proton transport regulation by pHLuorin; hit rate 0.37% among 350,000; AID 504577; response, % at 10 µM; S. cerevisiae, pHLuorin cytosolic pH fluorescence; in the data active = response mostly above about 7.3%, no sharp cut-off; inactive = mostly below about 5.4%; also: actives read high
proKLK7 act = activators of human kallikrein-7 zymogen; P49862; purified proKLK7, EDANS-DABCYL substrate fluorescence; 100% is mature enzyme control, 0% vehicle; activation, % at 7 µM; hit rate 0.9% among 370,000;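 active = activation above the mean of all tested compounds plus 3 SD, computed per campaign excluding outliers beyond control limits, cut at about 13% in these data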
ADAM17 inh = inhibitors of human ADAM17; hit rate 0.83% among 370,000; recombinant ADAM17, EDANS/DABCYL FRET peptide cleavage; P78536; inhibition, % at 6.95 µM; AID 720648;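 active = inhibition above the mean of compounds lying between control limits plus 3 SD, set per campaign, cut at about 8.5% in these data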;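 also: 0% = DMSO-only wells as the low control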
proKLK7 act conf = proKLK7 activation, confirmation | shares compounds with proKLK7 act | purified proKLK7, EDANS-DABCYL substrate fluorescence; scaled: vehicle 0, mature enzyme 100 | activation, % at 7 µM | hit rate 68% among 3,200 | AID 686949;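 active = activation, as change over the incubation, above the mean of all tested compounds plus 3 SD, cut at about 13% in these data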
EDANS-DABCYL int = optically interferes with EDANS-DABCYL signal, flagging KLK7 hits; shares compounds with proKLK7 act; EDANS-DABCYL substrate fluorescence interference, no enzyme, 4 h; solvent 0%, active enzyme control 100%; activation, % at 7 µM; hit rate 80% among 3,200;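 active = activation above the all-compound mean plus 3 SD, ignoring values outside control-based bounds, cut at about 4.8% in these data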;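 also: value is the 4 h activation minus the activation read at time zero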
EDANS interf = optically interferes with EDANS-DABCYL fluorescence, kallikrein-7 activator counter-screen; AID 720493; EDANS-DABCYL peptide fluorescence interference, no enzyme; hit rate 20% among 250; shares compounds with proKLK7 act; EC50, µM;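 active = compounds that raise the fluorescence signal in this interference counterscreen, with EC50 at or below 10 µM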;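 also: intact quenched peptide substrate alone read at 355 nm excitation and 520 nm emission; signal is fluorescence gain from T0 to T4 after four hours at room temperature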
* = called active by the depositor; i = inactive; . = not tested or not shown.

SMILES | ADAM10 inh | V-ATPase pHluor | proKLK7 act | ADAM17 inh | proKLK7 act conf | EDANS-DABCYL int | others
O=c1c(-c2cccs2)nc2ccccc2n1C(c1ccccn1)c1nc2ccccc2[nH]1 (stereo unspecified) | i | . | 17* | -311 | 13 | 14*
CC[C@]12c3[nH]c4cc(-c5ccco5)ccc4c3CCN1C(=O)[C@@H](CC(=O)NCc1ccco1)C[C@@H]2C(=O)N1CCN(C(=O)c2ccco2)CC1 | -345 | 2 | 134* | -102 | 95* | 104*
COC(=O)[C@@]12CCCCC=C1N(CCc1ccc(Cl)cc1)C(=O)[C@H]2CC(=O)NCCCCc1ccccc1 | 1 | . | 1 | -2 | . | .
Cn1c(=O)n(Cc2ccccc2)c(=O)c2c1nc1n2CCCN1Cc1ccccc1 | -2 | -4 | 0 | 1 | . | .
Oc1ccc2c(c1)OCC1(O)Cc3cc(O)c(O)cc3C21 (stereo unspecified) | -33 | 0 | 16* | -7 | 58* | 57*
N#Cc1cc2c(=O)n3ccccc3nc2n(-c2ccccc2Cl)c1=O | i | 2 | 31* | i | 32* | 36*
COc1cc2c(cc1OC)C(c1ccccc1)N(Cc1ccc(S(=O)(=O)NC(=O)c3ccco3)cc1)CC2 (stereo unspecified) | -72 | . | 29* | -19 | 5 | 7.1*
COc1ccc(C)cc1NC(=O)CSc1nnc(COc2ccccc2)n1Cc1ccco1 | 15 | -5 | 0 | 6 | . | .
O=C1c2ccccc2NC(c2ccccn2)N1c1ccccc1F (stereo unspecified) | i | 1 | 18* | -328 | 22* | 22*
CCOC(=O)c1cc(=O)cc(C(=O)OCC)o1 | 2 | 2 | 1 | 2 | . | .
C[C@@H]1CN([C@@H](C)CO)C(=O)CCCn2cc(nn2)CO[C@H]1CN(C)C(=O)Nc1cccc(C(F)(F)F)c1 | -14 | . | 1 | -6 | . | .
CCNC(=O)N1C[C@H]2CON(C)[C@H]2C[C@H]1c1ccc(N2CCCCC2)cc1 | -14 | . | 0 | -5 | . | .
O=[N+]([O-])c1ccc(OC2OCC(O)C(O)C2O)cc1 (stereo unspecified) | -5 | . | 0 | -4 | . | .
O=C(c1cc2c(ccc3ccccc32)oc1=O)N1CCCC1 | i | 3 | 24* | i | 49* | 53*
O=C(NCc1ccccc1)N1CCN(Cc2nc3ccccc3c(=O)[nH]2)CC1 | 0 | . | 0 | 2 | . | .
Cc1sc2ncnc(N3CCC(C(=O)NNC(=O)COc4ccccc4F)CC3)c2c1C | 2 | -1 | 0 | 2 | . | .
CCOc1ccc(NC(C)c2cc(Cl)ccc2O)cc1 (stereo unspecified) | 6 | 1 | 0 | -4 | . | .
COc1cc(NC(=O)c2ccccc2)c(C)cc1NC(=O)CSc1nnc(-c2cnccn2)n1-c1ccc(C)cc1 | 2 | . | 0 | 0 | . | .
CSc1ccc(/C=C/C(=O)c2c(O)cc(C)oc2=O)cc1 | -53 | 1 | 14* | -21 | -4 | -3
Cc1cccn2cc(-c3c[nH]c4ccccc34)nc12 | i | 1 | 16* | -221 | 6 | 2
COc1cccc(CNC(=O)C[C@H]2CC[C@H]3[C@@H](COc4ccc(NC(=O)c5cccs5)cc4C(=O)N3C)O2)c1 | 9 | . | 0 | -9 | . | .
CC(C)(C)OC(=O)N1CCC(N[C@@H](Cc2ccccc2)C(=O)NCC(c2ccccc2)c2ccccc2)(C(=O)NC2CCCCC2)CC1 | -7 | . | . | -2 | . | .
COc1ccc(-c2coc3cc(OC(C)=O)c(OC)cc3c2=O)cc1 | -333 | -3 | 43* | -83 | 153* | 111*
COc1ccc(N2C(=O)CC(N3CCN(Cc4ccc5c(c4)OCO5)CC3)C2=O)cc1 (stereo unspecified) | -8 | -4 | 53* | -5 | 0 | 0
Nc1ccccc1C(=O)Nc1nccs1 | i | 6 | 50* | i | 14* | 16*
SMILES | ADAM10 inh | V-ATPase pHluor | proKLK7 act | ADAM17 inh | proKLK7 act conf | EDANS-DABCYL int | others
Nn1c(SCC(=O)N2c3ccccc3Sc3ccc(Cl)cc32)nnc1-c1n[nH]c2c1CCC2 | 5 | . | 0 | 7 | . | .
CCS(=O)(=O)c1ccc2oc(Nc3ccc(OC)cc3)nc2c1 | -4 | -2 | 0 | -1 | . | .
CCNC(=O)c1cc2c(=O)n3cccc(C)c3nc2n(CCc2ccccc2)c1=N | i | -3 | -4 | i | . | .
O=[N+]([O-])c1ccc(CN2[C@H](COCc3ccccc3)C=CS2(=O)=O)cc1 | -11 | . | 0 | -3 | . | .
COc1cccc(Cn2cc(COC(=O)N(C)Cc3ccccc3)nn2)c1 | 1 | . | 0 | -3 | . | .
Nc1cccc2c1C(=O)N(C(=O)c1cccc(S(=O)(=O)N3CCCCCC3)c1)C2=O | -290 | 3 | 19* | -85 | 258* | 269*
CC[C@@]1(O)C(=O)OCc2c1cc1n(c2=O)Cc2cc3c(N)cccc3nc2-1 | -129 | -7 | 27* | -27 | 78* | 90*
Cc1ccc(-n2[nH]c(C)c(C=Nc3ccc4[nH]c(=O)[nH]c4c3)c2=O)cc1C | -122 | -4 | 179* | -22 | 186* | 169*
CCN(CC)c1ccc(NC(=O)COC(=O)CCc2cc(OC)c(OC)c(OC)c2)cc1 | -3 | -2 | 0 | 2 | . | .
O=C1CCCC2=C1C(c1ccncc1)n1c(nc3ccccc31)N2 (stereo unspecified) | i | -3 | 47* | i | 63* | 75*
O=C(NCc1ccco1)c1nc2nc(-c3cccs3)cc(C(F)(F)F)n2n1 | i | -2 | 56* | i | 61* | 68*
C=CCN1[C@@H](C)[C@H](c2ccccc2)Oc2cccc(N3CCCC3)c2S1(=O)=O | -9 | . | 0 | -3 | . | .
COC(=O)c1ccccc1-c1ccc(/C=N/NC(=O)c2cc3ccccc3o2)o1 | -159 | 0 | -100 | -54 | . | .
COC(=O)c1ccccc1-c1c2ccc(=N)cc-2oc2cc(N)ccc12 | -8 | 454* | 101* | -1 | 65* | 86*
COc1cc2c(cc1OC)CN(CCC(=O)c1ccc(Br)cc1)CC2 | -56 | 1 | 14* | -22 | 7 | 7.8*
COCCCNC(=S)N/N=C/c1ccc(N(C)C)cc1 | i | -4 | 26* | -248 | 41* | 41*
Nc1nc(N)c(N=O)c(Nc2ccc(Cl)c(Cl)c2)n1 | 8 | . | -4 | -2 | . | .
COc1ccc(-c2cc(NC=O)c3ncc(-c4cccc(OC)c4)n3c2)cc1 | -39 | . | 0 | -9 | . | .
Cc1cc(N(C)Cc2ccccc2)nc2cc(O)ccc12 | i | -7 | 35* | i | 64* | 74*
CC(C)(C)NC(=O)C[C@H]1C[C@H](C(=O)N2CCCCC2)[C@@]2(C)c3[nH]c4cc(-c5ccco5)ccc4c3CCN2C1=O | -399 | 0 | 77* | -116 | 74* | 79*
CCCCN(CC)CCCNC(=O)c1cc2cc3ccc(OC)cc3nc2o1 | i | -4 | 63* | i | 58* | 72*
COc1ccc(OCCCC(=O)Nc2cccc(SC)c2)cc1 | 11 | -1 | 0 | 2 | . | .

Compound activity: PubChem BioAssay, several laboratories
